Data on 40 molecules can be found in PubChem BioAssay (NCATS).

Results filed as inconclusive are left out. A call without a number means that no potency is given here. Calls of active or inactive are those of the source. Calls follow the shape of the dose curve; as a rule, active = well fitted inhibition curve with a large enough effect; inconclusive = small, poorly fitted or top-dose-only effect; inactive = flat fitted curve, though single readings scatter.

Chain of Calcium and integrin-binding protein 1 (Homo sapiens) (Q99828 whole entry, looked up): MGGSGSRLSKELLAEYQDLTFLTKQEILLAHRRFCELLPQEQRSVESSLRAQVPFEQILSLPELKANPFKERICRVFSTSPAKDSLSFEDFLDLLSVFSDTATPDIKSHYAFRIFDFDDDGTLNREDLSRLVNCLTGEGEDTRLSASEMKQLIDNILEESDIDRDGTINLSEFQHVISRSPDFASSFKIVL

The assay deals with Calcium and integrin-binding protein 1 (Homo sapiens) (UniProt Q99828). Description: Primary qHTS for Identification of Calcium Integrin Binding Protein 1 (CIB1) Competitor (AID 1508620).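 Also: GST tagged CIB1 binding a fluorescein labelled alphaIIb integrin peptide tracer; top concentration of the series differs between compounds.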 The following applies: CIB1-GST / FITC-alphaIIb peptide fluorescence polarization; series mostly up to 114 µM. The procedure, abridged:
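Fluorescence polarization competition: CIB1-GST (1 uM final) preincubated with compound 15 min at room temperature, then FITC-labeled alphaIIb peptide (100 nM final) added for another 15 min. Polarization read at Ex 480/Em 540.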
As for `Cn1c2cc(S(C)(=O)=O)sc2c2cnn(Cc3ccccc3F)c(=O)c21`, the Potency entry was “inactive”.

Take `CC(C)c1cc2c(s1)c1cnn(Cc3ccccc3F)c(=O)c1n2C`: the Potency result is “inactive”.

Consider `Cn1c2cc(CO)sc2c2cnn(Cc3ccccc3F)c(=O)c21`, for which the Potency result is “inactive”.

On to `COc1ccc(-c2ccc(CNc3ccc(N4CCN(C(=O)OC(C)(C)C)CC4)cc3)o2)cc1`, for which the Potency result was “inactive”.

As to `COc1ccc(C(=O)Nc2ccc(-c3nc4ccccc4[nH]3)cc2)cc1Br`, the Potency entry was “inactive”.

Take `COc1ccc(OCc2cc(C3Nc4ccccc4C(=O)N3Cc3ccccc3)ccc2OC)cc1` (stereo not given): the Potency entry was “inactive”.

With `CC(C)(C)OC(=O)N1CCN(c2ccc(OCc3ccc(-c4ccc(C#N)cc4)o3)cc2)CC1`, the Potency entry is “inactive”.

On to `Cc1ccc(-c2nc3ccccc3[nH]2)cc1NC(=O)c1ccc(-c2cccc(Cl)c2)o1`, for which the Potency result was “inactive”.

`O=[S+]([O-])(c1ccc2nsnc2c1)N1CCN([S+](=O)([O-])c2c(F)cccc2F)CC1`: the Potency result is “inactive”.

As for `O=C(O)CCCCCNC(=O)CSc1nnc(-c2ccc([S+](=O)([O-])N3CCCC3)cc2)n1-c1ccccc1`, the Potency result was “inactive”.

`COc1ccc(-c2ccc3ncnc(NCC4CCCO4)c3c2)cc1OC` (stereo not given): the Potency entry was “inactive”.

As to `COc1cc(NC(=O)C(OC(=O)CNC(=O)c2ccccc2)c2ccccc2)cc(C(F)(F)F)c1` (stereo not given), the Potency result is “inactive”.

As to `Cc1nc2ccc(Nc3nc(Nc4c(C)cc(C=CC#N)cc4C)nc4nc[nH]c34)cc2s1`, the Potency result was “inactive”.

Regarding `CCc1c(C)nc2cc(-c3ccc(OC)c(OC)c3)nn2c1N1CCCC1`, the Potency entry is “inactive”.

Consider `NC(=O)C1CCN(c2nc(-c3cccc(F)c3)cs2)CC1`, for which the Potency result is “inactive”.

Consider `Oc1ccc(COCc2ccccc2)c2cccnc12`, for which the Potency entry is “inactive”.

Regarding `COc1cccc(CNc2ccc([S+](=O)([O-])Nc3ccccc3)cc2)c1Cl`, the Potency entry is “inactive”.

Take `COc1ccc(-c2nnc3n2N=C(c2ccccc2OC)CS3)c(OC)c1`: the Potency entry is “inactive”.

As to `COc1ccc(NC(=O)c2cnn3c(C)cc(C)nc23)cc1OC`, the Potency entry is “inactive”.

Consider `CN(C)c1ccc(C(=O)OCC#CCSc2nnc(-c3cccc4ccccc34)o2)cc1`, for which the Potency result was “inactive”.

Take `CCOc1ccc(C(=O)Oc2ccc(-c3nc4ccccc4[nH]3)cc2)cc1Cl`: the Potency entry is “inactive”.

As for `O=C1Cc2cc(S(=O)(=O)N3CCN(c4ccc(Cl)cc4)CC3)ccc2N1`, the Potency result is “inactive”.

With `N#Cc1ccc(C[C@@H](NS(=O)(=O)c2ccc(C(=O)O)cc2)C(=O)O)cc1`, the Potency entry was “inactive”.

As for `COc1ccc(CC(=O)Nc2nc(-c3ccc4c(c3)CCN4C(=O)c3ccccc3C)c(C)s2)cc1`, the Potency entry was “inactive”.

`C/C(=C\c1ccsc1)C1Nc2cccc3cccc(c23)N1`: the Potency result is “inactive”.

Take `O=C(/C=C/c1ccc(Cl)cc1)Nc1cccc([S+](=O)([O-])Nc2ccccc2F)c1`: the Potency entry is “inactive”.

Turning to `Cc1cc2c(s1)c1c(n2C)C(=O)N(Cc2ccccc2F)C1`, the Potency result was “inactive”.

Take `Cc1cc2c(s1)c1cnn(Cc3c(F)cccc3Cl)c(=O)c1n2C`: the Potency entry is “inactive”.

`C=C(C)c1cc2c(s1)c1cnn(Cc3ccccc3F)c(=O)c1n2C`: the Potency entry is “inactive”.

Take `O=S(=O)(c1cccc(Cl)c1)N1CCN(S(=O)(=O)c2ccc3c(c2)OCCO3)CC1`: the Potency entry was “inactive”.

`NC(=O)C1CCN(c2nc(-c3ccc(OCc4ccccc4)cc3)cs2)CC1`: the Potency entry was “inactive”.

Take `OCC#CCSc1nnc(-c2cccc3ccccc23)o1`: the Potency result is “inactive”.

Take `COc1ccc(S(=O)(=O)N2CCN(C(=O)C3COc4ccccc4O3)CC2)cc1` (stereo not given): the Potency entry is “inactive”.

Regarding `Cc1cc(N[S+](=O)([O-])c2ccc(NC(=O)Cn3c(=O)oc4ccc(Cl)cc43)cc2)no1`, the Potency result was “inactive”.

For the molecule `Brc1sc2c(c1-c1nc3ccccc3s1)CCNC2`, the Potency entry is “inactive”.

In the case of `Cc1cc2c(s1)c1cnn(Cc3ccc(C(=O)O)cc3)c(=O)c1n2C`, the Potency result is “inactive”.

For `Oc1cc(-c2ccc(N3CCCCC3)nc2)cc2cccnc12`, the Potency entry is “inactive”.

As for `Cc1ccc(S(=O)(=O)Nc2cccc3cccnc23)cc1`, the Potency entry is “inactive”.

Regarding `O=[S+]([O-])(c1ccc2c(c1)OCCO2)N1CCN([S+](=O)([O-])c2ccc(F)cc2Cl)CC1`, the Potency entry is “inactive”.

Regarding `COc1cccc(OC)c1C1=Nn2c(nnc2-c2ccccc2C)SC1`, the Potency entry was “inactive”.
